Assay [1] addresses T1, Serine/threonine-protein kinase Nek9 (Homo sapiens) (UniProt Q8TD19).
T1 sequence (whole entry): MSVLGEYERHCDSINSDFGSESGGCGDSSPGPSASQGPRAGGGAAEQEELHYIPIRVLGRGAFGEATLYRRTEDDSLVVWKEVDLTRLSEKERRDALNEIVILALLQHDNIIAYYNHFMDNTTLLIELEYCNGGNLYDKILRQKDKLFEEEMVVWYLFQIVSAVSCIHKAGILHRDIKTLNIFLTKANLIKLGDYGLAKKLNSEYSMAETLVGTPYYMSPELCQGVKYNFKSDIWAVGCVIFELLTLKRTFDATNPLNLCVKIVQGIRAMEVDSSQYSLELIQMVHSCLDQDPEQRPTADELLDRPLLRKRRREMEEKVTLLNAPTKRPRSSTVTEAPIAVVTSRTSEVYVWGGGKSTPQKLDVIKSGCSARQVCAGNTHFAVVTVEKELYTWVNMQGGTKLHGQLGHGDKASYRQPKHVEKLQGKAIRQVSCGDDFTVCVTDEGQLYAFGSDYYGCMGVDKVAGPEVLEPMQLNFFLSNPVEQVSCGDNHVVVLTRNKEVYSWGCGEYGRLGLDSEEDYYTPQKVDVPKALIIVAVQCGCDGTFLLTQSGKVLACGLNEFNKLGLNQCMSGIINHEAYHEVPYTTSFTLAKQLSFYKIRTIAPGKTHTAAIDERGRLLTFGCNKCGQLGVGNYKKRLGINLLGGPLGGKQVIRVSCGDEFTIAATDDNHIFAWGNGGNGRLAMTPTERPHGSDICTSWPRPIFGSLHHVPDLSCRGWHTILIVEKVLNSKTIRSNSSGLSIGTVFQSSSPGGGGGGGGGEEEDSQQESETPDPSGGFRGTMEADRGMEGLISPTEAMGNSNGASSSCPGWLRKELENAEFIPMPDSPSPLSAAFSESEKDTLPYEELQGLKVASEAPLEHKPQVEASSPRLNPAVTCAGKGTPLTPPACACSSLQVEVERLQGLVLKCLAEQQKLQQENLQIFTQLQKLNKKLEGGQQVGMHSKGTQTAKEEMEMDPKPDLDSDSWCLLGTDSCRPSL
To be noted: at 1 µM.

For assay [2], the target named is Serine/threonine-protein kinase PLK1 (Homo sapiens) (UniProt P53350). The settings on record: at 0.1 µM.
Chain of Serine/threonine-protein kinase PLK1 (Homo sapiens) (P53350 whole entry): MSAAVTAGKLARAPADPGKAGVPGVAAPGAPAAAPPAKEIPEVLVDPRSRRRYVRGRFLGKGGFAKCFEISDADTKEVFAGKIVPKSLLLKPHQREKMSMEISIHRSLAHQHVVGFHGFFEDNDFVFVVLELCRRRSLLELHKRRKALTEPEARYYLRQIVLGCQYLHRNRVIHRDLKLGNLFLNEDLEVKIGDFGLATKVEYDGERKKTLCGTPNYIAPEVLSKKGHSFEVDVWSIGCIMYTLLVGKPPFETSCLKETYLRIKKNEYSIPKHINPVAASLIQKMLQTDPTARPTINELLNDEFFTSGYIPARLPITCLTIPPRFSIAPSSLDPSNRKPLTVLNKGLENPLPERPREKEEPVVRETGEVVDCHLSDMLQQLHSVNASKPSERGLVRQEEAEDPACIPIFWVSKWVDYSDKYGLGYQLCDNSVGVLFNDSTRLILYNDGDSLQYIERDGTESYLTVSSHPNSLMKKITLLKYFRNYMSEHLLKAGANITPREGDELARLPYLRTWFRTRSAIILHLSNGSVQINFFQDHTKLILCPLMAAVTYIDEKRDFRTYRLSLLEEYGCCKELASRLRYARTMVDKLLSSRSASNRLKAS
For assay [3] the target is unchanged. To be noted: at 1 µM.
Assay [4] concerns the target T2, Dual specificity protein kinase TTK (Homo sapiens) (UniProt P33981).
T2 sequence (whole entry): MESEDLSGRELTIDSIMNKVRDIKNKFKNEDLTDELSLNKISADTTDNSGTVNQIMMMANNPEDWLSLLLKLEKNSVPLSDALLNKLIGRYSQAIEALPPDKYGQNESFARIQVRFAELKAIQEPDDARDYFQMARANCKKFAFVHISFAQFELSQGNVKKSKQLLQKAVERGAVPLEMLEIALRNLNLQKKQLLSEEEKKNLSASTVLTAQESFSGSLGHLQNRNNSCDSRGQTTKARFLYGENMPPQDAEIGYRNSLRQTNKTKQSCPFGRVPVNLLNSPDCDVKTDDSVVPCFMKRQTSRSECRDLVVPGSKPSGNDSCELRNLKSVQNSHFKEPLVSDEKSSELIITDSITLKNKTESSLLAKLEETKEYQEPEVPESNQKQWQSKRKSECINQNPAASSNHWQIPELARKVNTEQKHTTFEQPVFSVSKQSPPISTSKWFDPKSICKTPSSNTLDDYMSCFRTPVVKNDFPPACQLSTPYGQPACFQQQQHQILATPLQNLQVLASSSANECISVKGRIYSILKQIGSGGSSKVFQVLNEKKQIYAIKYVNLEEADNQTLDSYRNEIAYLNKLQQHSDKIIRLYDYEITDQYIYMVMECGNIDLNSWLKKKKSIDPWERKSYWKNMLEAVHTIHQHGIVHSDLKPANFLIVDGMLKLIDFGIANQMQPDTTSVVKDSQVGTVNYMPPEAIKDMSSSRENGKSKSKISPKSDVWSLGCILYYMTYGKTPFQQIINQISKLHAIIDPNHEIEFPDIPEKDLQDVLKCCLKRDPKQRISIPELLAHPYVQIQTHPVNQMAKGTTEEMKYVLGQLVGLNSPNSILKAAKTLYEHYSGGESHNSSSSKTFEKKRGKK
To be noted: at 0.1 µM.

Assay [5] has as its system T3, Receptor-type tyrosine-protein kinase FLT3 (Homo sapiens), P36888 [D835Y].
T3 sequence (whole entry): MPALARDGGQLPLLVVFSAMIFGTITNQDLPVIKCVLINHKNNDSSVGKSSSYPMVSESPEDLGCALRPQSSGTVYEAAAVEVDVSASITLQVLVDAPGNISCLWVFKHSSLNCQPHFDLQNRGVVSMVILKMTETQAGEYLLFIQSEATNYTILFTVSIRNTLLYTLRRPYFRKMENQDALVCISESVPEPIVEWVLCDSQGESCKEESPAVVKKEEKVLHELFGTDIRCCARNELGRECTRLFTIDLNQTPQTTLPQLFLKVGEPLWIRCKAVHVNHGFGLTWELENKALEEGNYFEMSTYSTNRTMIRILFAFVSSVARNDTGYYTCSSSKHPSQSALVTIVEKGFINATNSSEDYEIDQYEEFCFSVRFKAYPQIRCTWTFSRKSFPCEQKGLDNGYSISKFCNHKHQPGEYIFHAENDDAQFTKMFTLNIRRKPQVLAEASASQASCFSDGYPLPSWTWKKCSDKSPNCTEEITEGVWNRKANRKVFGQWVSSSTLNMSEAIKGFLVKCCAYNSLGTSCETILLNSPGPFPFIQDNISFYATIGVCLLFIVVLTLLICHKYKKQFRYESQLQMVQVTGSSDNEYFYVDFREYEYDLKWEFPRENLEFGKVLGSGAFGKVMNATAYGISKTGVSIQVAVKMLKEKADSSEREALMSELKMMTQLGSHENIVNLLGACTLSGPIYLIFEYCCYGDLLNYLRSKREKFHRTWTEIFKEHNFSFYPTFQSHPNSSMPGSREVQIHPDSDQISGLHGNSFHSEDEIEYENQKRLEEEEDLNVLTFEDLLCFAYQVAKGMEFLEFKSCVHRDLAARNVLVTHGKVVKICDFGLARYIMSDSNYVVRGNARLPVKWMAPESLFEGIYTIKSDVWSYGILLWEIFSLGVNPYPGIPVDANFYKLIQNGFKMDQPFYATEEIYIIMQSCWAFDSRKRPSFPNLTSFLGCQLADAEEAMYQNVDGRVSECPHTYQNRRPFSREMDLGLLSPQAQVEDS
To be noted: at 1 µM.

Assay [6] deals with Vascular endothelial growth factor receptor 3 (Homo sapiens) (UniProt P35916). The settings on record: at 0.1 µM.
The target is the same in assay [7]. To be noted: at 1 µM.
The target of assay [8] is Macrophage colony-stimulating factor 1 receptor (Homo sapiens) (UniProt P07333). The settings on record: at 0.1 µM.
Chain of Macrophage colony-stimulating factor 1 receptor (Homo sapiens) (P07333 whole entry): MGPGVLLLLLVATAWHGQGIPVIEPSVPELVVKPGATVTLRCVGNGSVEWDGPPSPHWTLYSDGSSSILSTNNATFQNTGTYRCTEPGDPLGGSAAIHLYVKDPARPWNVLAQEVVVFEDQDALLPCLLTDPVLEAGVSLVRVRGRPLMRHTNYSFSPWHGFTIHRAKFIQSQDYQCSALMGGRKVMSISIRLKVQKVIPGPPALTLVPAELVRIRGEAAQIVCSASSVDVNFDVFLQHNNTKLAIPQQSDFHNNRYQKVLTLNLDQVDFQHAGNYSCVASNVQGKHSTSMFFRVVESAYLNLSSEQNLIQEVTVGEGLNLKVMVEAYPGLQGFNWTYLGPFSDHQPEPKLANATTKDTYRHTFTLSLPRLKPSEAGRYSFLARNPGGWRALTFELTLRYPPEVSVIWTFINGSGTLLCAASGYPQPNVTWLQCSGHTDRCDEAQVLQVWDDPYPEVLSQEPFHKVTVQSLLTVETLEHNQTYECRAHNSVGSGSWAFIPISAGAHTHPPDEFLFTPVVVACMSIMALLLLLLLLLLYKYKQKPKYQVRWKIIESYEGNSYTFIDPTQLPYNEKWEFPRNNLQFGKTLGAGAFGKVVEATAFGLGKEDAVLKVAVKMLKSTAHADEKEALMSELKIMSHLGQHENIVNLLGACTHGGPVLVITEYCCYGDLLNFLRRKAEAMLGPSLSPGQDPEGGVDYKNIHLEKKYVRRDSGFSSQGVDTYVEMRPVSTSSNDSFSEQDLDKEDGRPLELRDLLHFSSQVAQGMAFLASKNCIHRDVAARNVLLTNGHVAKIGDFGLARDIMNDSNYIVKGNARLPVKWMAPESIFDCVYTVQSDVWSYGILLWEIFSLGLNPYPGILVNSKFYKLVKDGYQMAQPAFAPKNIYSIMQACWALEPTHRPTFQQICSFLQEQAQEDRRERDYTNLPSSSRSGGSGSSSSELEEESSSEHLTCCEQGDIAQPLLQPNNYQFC
For assay [9] the target is unchanged. The settings on record: at 1 µM.
For assay [10], the target named is Tyrosine-protein kinase Fyn (Homo sapiens) (UniProt P06241). The settings on record: at 0.1 µM.
Chain of Tyrosine-protein kinase Fyn (Homo sapiens) (P06241 2-537 limits assumed): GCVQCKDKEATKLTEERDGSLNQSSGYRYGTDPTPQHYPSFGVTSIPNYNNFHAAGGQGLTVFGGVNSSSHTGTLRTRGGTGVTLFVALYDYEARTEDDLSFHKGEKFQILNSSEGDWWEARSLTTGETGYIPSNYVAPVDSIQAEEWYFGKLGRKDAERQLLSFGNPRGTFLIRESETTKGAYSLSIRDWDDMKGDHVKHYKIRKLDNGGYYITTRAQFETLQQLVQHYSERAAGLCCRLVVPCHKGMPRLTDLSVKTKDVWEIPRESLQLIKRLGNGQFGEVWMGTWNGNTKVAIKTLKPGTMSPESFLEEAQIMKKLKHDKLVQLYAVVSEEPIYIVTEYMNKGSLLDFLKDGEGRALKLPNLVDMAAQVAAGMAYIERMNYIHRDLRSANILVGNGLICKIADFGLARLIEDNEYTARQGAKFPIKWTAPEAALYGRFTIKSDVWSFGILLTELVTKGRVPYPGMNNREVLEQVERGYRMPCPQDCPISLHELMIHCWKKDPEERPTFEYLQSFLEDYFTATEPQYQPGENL
Assay [11] has the same target. To be noted: at 1 µM.
Assay [12] addresses Tyrosine-protein kinase HCK (Homo sapiens) (UniProt P08631). The settings on record: at 0.1 µM.
The target is the same in assay [13]. To be noted: at 1 µM.
Assay [14] deals with Insulin-like growth factor 1 receptor (Homo sapiens) (UniProt P08069). To be noted: at 1 µM.
Chain of Insulin-like growth factor 1 receptor (Homo sapiens) (P08069 31-736 limits assumed): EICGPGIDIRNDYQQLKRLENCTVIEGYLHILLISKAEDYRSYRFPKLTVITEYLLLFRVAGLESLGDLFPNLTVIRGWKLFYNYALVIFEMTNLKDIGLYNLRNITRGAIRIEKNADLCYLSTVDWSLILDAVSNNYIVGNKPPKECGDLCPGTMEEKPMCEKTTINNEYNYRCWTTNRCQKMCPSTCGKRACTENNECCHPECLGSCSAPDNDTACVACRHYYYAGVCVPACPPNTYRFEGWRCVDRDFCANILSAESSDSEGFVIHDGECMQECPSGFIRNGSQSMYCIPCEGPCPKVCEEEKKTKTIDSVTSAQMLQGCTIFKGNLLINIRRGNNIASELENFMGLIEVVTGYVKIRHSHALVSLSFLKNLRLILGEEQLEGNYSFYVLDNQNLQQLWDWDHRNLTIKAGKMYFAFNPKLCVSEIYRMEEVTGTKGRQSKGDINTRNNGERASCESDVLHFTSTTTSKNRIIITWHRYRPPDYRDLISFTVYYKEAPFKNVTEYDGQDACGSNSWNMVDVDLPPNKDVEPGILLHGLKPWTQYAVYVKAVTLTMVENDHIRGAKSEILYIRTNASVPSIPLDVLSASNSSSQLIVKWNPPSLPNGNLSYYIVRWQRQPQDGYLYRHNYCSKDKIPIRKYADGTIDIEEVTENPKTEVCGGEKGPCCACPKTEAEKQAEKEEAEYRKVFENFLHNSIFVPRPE
Chain of Insulin-like growth factor 1 receptor (Homo sapiens) (P08069 741-1367 limits assumed): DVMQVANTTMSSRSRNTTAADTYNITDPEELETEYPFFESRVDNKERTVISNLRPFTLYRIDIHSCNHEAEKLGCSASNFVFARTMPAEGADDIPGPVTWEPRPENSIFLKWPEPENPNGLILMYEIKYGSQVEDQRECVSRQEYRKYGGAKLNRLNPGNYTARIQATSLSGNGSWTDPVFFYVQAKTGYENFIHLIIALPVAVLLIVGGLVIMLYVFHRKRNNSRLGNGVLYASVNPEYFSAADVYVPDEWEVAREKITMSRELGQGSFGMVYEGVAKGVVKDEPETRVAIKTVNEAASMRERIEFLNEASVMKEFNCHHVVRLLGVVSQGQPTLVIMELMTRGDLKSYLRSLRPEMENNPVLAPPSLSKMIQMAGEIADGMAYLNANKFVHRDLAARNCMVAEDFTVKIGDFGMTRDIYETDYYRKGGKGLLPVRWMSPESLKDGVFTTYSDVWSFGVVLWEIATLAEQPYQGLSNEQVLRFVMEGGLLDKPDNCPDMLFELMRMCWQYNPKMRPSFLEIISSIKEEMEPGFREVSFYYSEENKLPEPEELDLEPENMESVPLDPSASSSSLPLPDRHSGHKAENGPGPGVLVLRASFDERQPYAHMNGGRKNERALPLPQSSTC
The target of assay [15] is Insulin receptor (Homo sapiens) (UniProt P06213). The settings on record: at 0.1 µM.
For assay [16] the target is unchanged. To be noted: at 1 µM.
The target of assay [17] is Insulin receptor-related protein (Homo sapiens) (UniProt P14616). To be noted: at 0.1 µM.
Chain of Insulin receptor-related protein (Homo sapiens) (P14616 27-742 limits assumed): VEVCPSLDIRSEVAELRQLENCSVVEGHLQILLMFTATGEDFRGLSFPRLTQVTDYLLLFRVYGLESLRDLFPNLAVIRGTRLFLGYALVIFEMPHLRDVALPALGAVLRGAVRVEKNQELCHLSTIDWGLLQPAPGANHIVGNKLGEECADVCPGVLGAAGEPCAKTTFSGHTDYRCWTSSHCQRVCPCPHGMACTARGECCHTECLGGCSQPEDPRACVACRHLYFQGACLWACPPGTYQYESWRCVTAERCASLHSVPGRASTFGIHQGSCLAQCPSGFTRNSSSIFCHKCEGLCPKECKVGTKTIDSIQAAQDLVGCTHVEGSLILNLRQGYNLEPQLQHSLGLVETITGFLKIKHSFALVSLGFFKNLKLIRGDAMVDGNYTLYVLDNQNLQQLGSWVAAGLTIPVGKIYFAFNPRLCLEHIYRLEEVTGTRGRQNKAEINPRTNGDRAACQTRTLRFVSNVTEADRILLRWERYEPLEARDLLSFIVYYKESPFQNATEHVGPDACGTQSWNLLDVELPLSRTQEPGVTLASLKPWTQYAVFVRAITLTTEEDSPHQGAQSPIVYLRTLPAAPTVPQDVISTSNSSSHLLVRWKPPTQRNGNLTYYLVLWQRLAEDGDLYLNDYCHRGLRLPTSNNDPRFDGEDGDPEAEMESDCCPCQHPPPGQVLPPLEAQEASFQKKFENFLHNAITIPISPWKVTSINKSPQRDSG
Chain of Insulin receptor-related protein (Homo sapiens) (P14616 747-1297 limits assumed): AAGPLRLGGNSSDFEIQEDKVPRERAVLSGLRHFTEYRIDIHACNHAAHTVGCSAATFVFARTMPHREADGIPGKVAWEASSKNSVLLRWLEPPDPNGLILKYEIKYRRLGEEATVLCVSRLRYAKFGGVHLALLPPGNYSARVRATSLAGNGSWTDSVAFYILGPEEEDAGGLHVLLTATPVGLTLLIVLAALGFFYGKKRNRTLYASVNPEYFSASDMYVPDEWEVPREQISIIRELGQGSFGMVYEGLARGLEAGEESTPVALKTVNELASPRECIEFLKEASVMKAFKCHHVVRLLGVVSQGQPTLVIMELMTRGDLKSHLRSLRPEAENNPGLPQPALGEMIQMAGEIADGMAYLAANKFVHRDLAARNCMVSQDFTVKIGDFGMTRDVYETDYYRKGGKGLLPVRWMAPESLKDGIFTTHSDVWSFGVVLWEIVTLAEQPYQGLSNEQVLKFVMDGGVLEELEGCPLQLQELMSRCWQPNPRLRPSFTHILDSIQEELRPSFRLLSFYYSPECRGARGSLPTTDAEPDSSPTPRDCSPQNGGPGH
The target is the same in assay [18]. To be noted: at 1 µM.
Assay [19] concerns the target T4, Tyrosine-protein kinase ITK/TSK (Homo sapiens) (UniProt Q08881).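 Further: mean percent inhibition of ITK from the GSK PKIS screen.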
T4 sequence (whole entry): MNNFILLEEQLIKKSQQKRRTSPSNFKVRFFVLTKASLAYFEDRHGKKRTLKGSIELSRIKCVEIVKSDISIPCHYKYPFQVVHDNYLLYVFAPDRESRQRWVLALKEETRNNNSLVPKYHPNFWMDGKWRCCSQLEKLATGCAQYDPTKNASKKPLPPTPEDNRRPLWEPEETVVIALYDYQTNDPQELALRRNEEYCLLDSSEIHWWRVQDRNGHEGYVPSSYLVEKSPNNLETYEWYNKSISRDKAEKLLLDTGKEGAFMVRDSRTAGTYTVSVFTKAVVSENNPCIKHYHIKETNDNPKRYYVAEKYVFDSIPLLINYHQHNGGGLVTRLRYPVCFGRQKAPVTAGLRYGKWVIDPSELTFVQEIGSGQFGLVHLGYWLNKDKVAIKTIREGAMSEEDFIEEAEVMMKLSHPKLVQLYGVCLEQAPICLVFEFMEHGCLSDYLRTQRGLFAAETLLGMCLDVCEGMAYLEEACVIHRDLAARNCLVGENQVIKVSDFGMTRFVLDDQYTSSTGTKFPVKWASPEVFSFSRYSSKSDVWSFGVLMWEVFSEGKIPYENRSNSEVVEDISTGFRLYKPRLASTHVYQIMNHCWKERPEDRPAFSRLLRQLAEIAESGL
The settings on record: at 0.1 µM.

The target of assay [20] is Insulin-like growth factor 1 receptor (Homo sapiens) (UniProt P08069). To be noted: at 0.1 µM.

For orientation: inhibition means the relative decrease from the control value, in per cent. Regarding `CS(=O)(=O)CCN(CC#N)Cc1ccc(-c2ccc3ncnc(Nc4ccc(OCc5cccc(F)c5)c(Cl)c4)c3c2)o1`, the inhibition in assay [1] is 3.24%; in [2] it was 4.17%; in assay [3] it was 2.97%; in assay [4], 2.64%; in assay [5], 0.21%; in [6] it was -3.53%. The inhibition was -8.49% in assay [7]; 1.14% in assay [8]; 5.44% in [9]; -3.25% in assay [10]; -3.53% in assay [11]; 2.47% in assay [12]. For the same compound, the inhibition in assay [13] was 3.04%; in [14] it was -4.22%; in assay [15], 4.4%; in assay [16], 2.93%; in assay [17] it was -0.19%; in [18], 0.84%. In addition, the inhibition in assay [19] was -2.61%.
`Cc1nn(C)c2cc(N(C)c3ccnc(Nc4cccc(S(N)(=O)=O)c4)n3)ccc12`: the inhibition in assay [1] was 13.1%; in assay [2] it was 2.85%; in [3], 3.39%; in assay [4] it was 13%; in [5] it was 11.9%; in [6], 15.6%. For the same compound, the inhibition in assay [7] was found to be 62.9%; in [8], 75.5%; in [9], 93.9%; in [10], 4.56%; in [11], 28.7%; in assay [12], 12.8%. The inhibition in [13] was 50.2%; in assay [20], 1.89%; in assay [14], 7.04%; in [15], 8.17%; in assay [16], 3.38%; in assay [17], 0.14%. In addition, the inhibition stood at 0.9% in [18] and 1.53% in assay [19].
For `NC(=O)c1ccc(-c2nc(-c3ccccn3)c(-c3ccc4c(c3)OCO4)[nH]2)cc1`, the inhibition in assay [1] came out at 6.43%; in assay [2], 5.18%; in assay [3] it was 2.1%; in assay [4] it was 6.47%; in assay [5] it was 1.63%; in [6], 0.44%. The inhibition in [7] was -0.31%; in assay [8], 1.36%; in assay [9], 2.49%; in [10], 1.15%; in assay [11] it was 8.01%; in [12], 3.56%. The inhibition in assay [13] was found to be 4.66%; in assay [20], 1.18%; in assay [14] it was 2.2%; in assay [15] it was 3.26%; in assay [16], 5.06%; in assay [17], 3.02%. Also, the figures for the inhibition in [18] and in assay [19] were -0.59% and 1.2%, respectively.
Regarding `COc1cc2ncn(-c3cc(O[C@H](C)c4ccccc4Cl)c(C(N)=O)s3)c2cc1OC`, the inhibition in assay [1] stood at 91.6%; in assay [4] it was 9.01%; in [5], 39.6%; in assay [6], 31.8%; in [7], 81.3%; in assay [8], 8.07%. Besides, the inhibition came to 41.9% in [9]; 2% in assay [10]; 8.81% in [11]; 11.7% in [12]; 51.8% in assay [13]; 2.5% in assay [20]. The inhibition in [14] is 3.13%; in assay [15], 2.07%; in assay [16], 4.73%; in assay [17], 1.49%; in assay [18], 2.98%; in assay [19] it was 2.64%.

The values above are taken from ChEMBL document CHEMBL1961873, “Compounds: GSK PKIS; Assays: Nanosyn kinase panel” (2012).
